# Assay outcomes as filed in PubChem.
# ALDH1A1 block = inhibitors of human aldehyde dehydrogenase 1A1; P00352; Purified ALDH1A1, NADH fluorescence, propionaldehyde substrate; Potency, µM (series often up to 75.3 µM), for inactives: at the highest dose activity, negative = inhibition, usual class: inhibitors; 220,000 compounds, 7.3% hits; AID 1030;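 also: potency is read from the fitted curve at half-maximal effect; plate controls were no enzyme wells and a reference inhibitor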
# IMPase inh = membrane-permeable compound that blocks inositol monophosphatase. CHO-M1 cells, IP1 accumulation, HTRF TR-FRET ratio. inhibition (IP1 accumulation), % at 46.1 µM. P97697. 120,000 tested, under 10 active. AID 901; active = well fitted curve in the direction sought with a large enough effect in the signal ratio, not every such curve was filed as active; inconclusive = small, poorly fitted or top-dose-only effect, or a change in a side signal; inactive = no such curve, though single readings can be large or run the other way; the % refers to the signal ratio;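 also: cells stimulated with carbachol in lithium chloride buffer; plate controls were DMSO basal wells for no effect and reference inhibitor wells for full effect; higher means more IMPase inhibition seen as more IP1 and lower FRET ratio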
# Target sequence (P97697 whole entry, looked up): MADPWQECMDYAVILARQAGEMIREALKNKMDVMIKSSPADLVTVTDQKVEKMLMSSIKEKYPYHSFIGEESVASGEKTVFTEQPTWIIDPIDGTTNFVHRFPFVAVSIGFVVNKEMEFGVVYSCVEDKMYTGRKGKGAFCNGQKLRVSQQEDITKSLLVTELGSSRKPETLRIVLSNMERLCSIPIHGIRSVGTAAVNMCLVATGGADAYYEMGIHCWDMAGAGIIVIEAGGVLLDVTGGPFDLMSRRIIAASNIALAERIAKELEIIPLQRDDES
#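 Elevated IP1 in lysates lowers TR-FRET signal (665/620 ratio and 620 channel reported). Cells were CHO-M1, given carbachol (50 uM as added) plus 50mM LiCl, pH 7.4, 30 min, 37C; compounds titrated up to 46 uM; AC50 by Hill equation.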
# Luc counter = counter-screen: inhibitors of Kinase-Glo firefly luciferase. Q27757. 200,000 compounds, 0.28% hits. Kinase-Glo luciferase, ATP luminescence, 8 min. Potency, µM (series often up to 38.3 µM), without a hit: top-dose activity change, negative = inhibition, most hits filed as inhibitors; active = well fitted inhibition curve with a large enough effect; inconclusive = small, poorly fitted or top-dose-only effect; also: potency is read from the fitted curve at half-maximal effect; nearly all actives have a fitted effect of over 60% in size
#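 Compound is pinned into ATP-containing buffer (10 uM ATP, imidazole pH 7.2, 7 mM MgCl2). Kinase-Glo luciferase reagent is then added. Light output is recorded following an 8-min room-temperature incubation.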
# Lamin A splicing = changes lamin A minigene splicing in HeLa cells; AID 1487; HeLa LMNA splicing GFP/RFP minigene ratio, 48 h; Potency, µM (doses to about 46.1 µM), inactives show at the top dose ratio change, negative = inhibition, hits mostly inhibitors; 200,000 compounds, 0.01% hits; active = well fitted inhibition curve with a large enough effect in the signal ratio, with a control signal flat, not every such curve was filed as active; inconclusive = small, poorly fitted or top-dose-only effect, or effect the other way, or a change in a side signal; the % refers to the signal ratio; also: potency is read from the fitted curve at half-maximal effect
#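 S3 HeLa cells stably expressing lamin A-EGFP splicing minigene plus DsRed2, 600 cells/well, 48 h compound exposure at 37C. Laser-scanning cytometry; analysed as GFP (500-530 nm)/RFP (575-640 nm) total intensity ratio; 0.5% DMSO vehicle.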
# HPGD block = inhibitors of human 15-hydroxyprostaglandin dehydrogenase (HPGD); P15428; purified HPGD, NADH fluorescence kinetic, PGE2 substrate; Potency, µM, inactives show at the top dose activity change, negative = inhibition, most hits filed as inhibitors; 150,000 compounds, 4.3% hits; also: potency is read from the fitted curve at half-maximal effect
# Target sequence (P15428 whole entry, looked up): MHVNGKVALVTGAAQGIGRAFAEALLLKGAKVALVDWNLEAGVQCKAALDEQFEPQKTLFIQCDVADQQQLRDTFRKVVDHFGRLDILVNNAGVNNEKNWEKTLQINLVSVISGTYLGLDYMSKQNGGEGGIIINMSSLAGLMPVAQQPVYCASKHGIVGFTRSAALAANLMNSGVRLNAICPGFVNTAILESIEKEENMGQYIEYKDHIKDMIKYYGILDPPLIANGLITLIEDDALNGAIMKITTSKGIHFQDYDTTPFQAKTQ
#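 NADH formation kinetics: reaction with 30 uM PGE2 and 1 mM NAD+ (final), 20 nM enzyme, Tris-HCl pH 8 with Tween 20, after 15 min compound preincubation at room temperature. Fluorescence change, last versus first of five reads.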
# PNC inhibitor = blocks assembly of the perinucleolar compartment. PC3M PTB-GFP, PNC prevalence imaging, 16 h; active compounds read low. activity change (PNC), negative = inhibition, % at 10 µM. 140,000 compounds, 3.1% hits. AID 2417;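 active = readout at or below -70, meaning at least 70% loss of cells showing the perinucleolar compartment, a nuclear body marking cancer cells; inconclusive = readout between -30 and a set limit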;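 also: plate controls were DMSO wells for no effect and camptothecin positive control wells for full effect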
#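 Read-out is percentage of cells bearing a perinucleolar compartment, from automated 20x imaging of fixed, Hoechst-stained PC3M PTB-GFP cells. Cells were seeded 4 h, then exposed 16 h to compound (23 nl of library stock) in duplicate plates.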
# Active calls of the source: *; ? = inconclusive; nt = not tested or not shown; [ ] = another dose, or the depositor's remark. The list is not random: actives were taken first. Their share in the collection is about 10%. Unless noted, calls follow the shape of the dose curve; as a rule, active = well fitted inhibition curve with a large enough effect (not every such curve was filed as active); inconclusive = small, poorly fitted or top-dose-only effect, or another doubt; inactive = no such curve, though single readings can be large or run the other way. Unless noted, % is scaled to controls: 0 for no effect and ±100 for the full control effect.
SMILES,ALDH1A1 block,IMPase inh,Luc counter,Lamin A splicing,HPGD block,PNC inhibitor
CCn1cnc2c(=O)oc3ccc(S(=O)(=O)N4CCN(c5cc(C)ccc5C)CC4)cc3c21,nt,-3,nt,nt,nt,nt
COc1ccc(Nc2nnc(SCC3CCCCO3)s2)cc1 (centres undefined),-17%,nt,2%,nt,nt,nt
COc1ccc(CNC(=O)c2ccccc2SC)cc1,6%,-5,0%,0%,6.3µM*,5
O=c1nc2n(c3sc4c(c13)CCCC4)C(CBr)CS2 (centres undefined),13µM*,6,-3%,?,?,14
NC(=O)COc1ncn(-c2ccccc2)n1,4%,-3,0%,7%,-12%,-112*
O=c1[nH]c(C(F)(F)F)nc2c1nnn2Cc1ccccc1F,12%,0,18%,21%,18µM*,19
CCOc1ccc(NC(=O)CN2C(=O)C3CC=CCC3C2=O)cc1 (centres undefined),5%,4,3%,7%,-10%,-4
COc1ccc(Cn2c(CNC(=O)Cc3ccc(OC)c(OC)c3)nc3cccnc32)cc1,nt,nt,nt,8%[46 µM],nt,nt
O=C(CSc1nc(C2CC2)nc2sc3c(c12)CCCC3)NCc1ccco1,6%,4,0%,-5%,-9%,-26
COc1ccc(S(=O)(=O)N2CCN(Cc3nc4ccc(C)cc4o3)CC2)cc1Cl,nt,nt,nt,-16%[46 µM],nt,nt
CN(C)S(=O)(=O)c1ccc2c(c1)c(=O)c(C(=O)NCCCN1CCCCCC1)cn2C,15µM*,7,3%,-15%,-16%,-23
CCSc1nc2c(c(=O)[nH]c(=O)n2C)n1CC(O)COc1ccccc1 (centres undefined),-3%,nt,2%,-21%[46 µM],nt,nt
C=CC[C@@H]1C=C[C@@H](O/N=C2/C[C@@H](O)[C@@H](O)[C@@H]3[C@@H]4C(=O)N(CC)C(=O)[C@H]4CC[C@@H]23)[C@@H](CO)O1,14%[13.5 µM],nt,nt,nt,nt,nt
Cc1ccc(OCC(=O)NC(=S)Nc2ccc3c4c(cccc24)CC3)cc1,10µM*,nt,0%,-7%,-12%,-12
Cc1ccc(CCNC(=O)c2ccc3c(c2)N(Cc2cccc(Cl)c2)C(=O)c2ccccc2S3(=O)=O)cc1,nt,nt,nt,-5%[46 µM],nt,nt
Cc1ccc(NC(=O)CN2CCN(C3CCCCC3)C(=O)C2=O)cc1,nt,nt,nt,13%[46 µM],nt,nt
O=C(c1ccccc1CCc1ccccc1)N1CCN(c2ccccn2)CC1,?,1,1%,?,?,-84*
CCOCCOC(=O)COc1ccc2c(-c3ccccc3)cc(=O)oc2c1,18µM*,nt,-4%,-6%,25µM*,-17
O=c1[nH]nc(SCCS(=O)(=O)c2ccc(F)cc2)n1-c1ccccc1,2.8µM*,nt,nt,nt,nt,nt
COC(=O)C1=C(C)C(c2ccc(OC)cc2)NC(=S)N1 (centres undefined),8.9µM*,7,-3%,6%,-12%,0
O=C(c1ccccc1)c1ccc2nc(Nc3ccccc3Cl)c3nncn3c2c1,nt,nt,nt,-7%[46 µM],nt,nt
CCCCOc1ccc(C(=O)NC(=S)Nc2ccc(CN3CCOCC3)cc2)cc1,-7%,nt,-9%,-7%,1%,37
O=C(COC(=O)c1ccc(=O)n(Cc2ccccc2)n1)Nc1ccc2c(c1)OCCO2,8.9µM*,6,4%,7%,-19%,-9
S=c1nc[nH]c2c1[nH]c1ccccc12,14µM*,?,2%,-3%,25µM*,?
CCOc1nc(-c2ccccc2O)nc2ccccc12,2%,9,-1%,-5%,13µM*,?
SMILES,ALDH1A1 block,IMPase inh,Luc counter,Lamin A splicing,HPGD block,PNC inhibitor
O=C(c1cccnc1)N1CCN(Cc2cccc(Br)c2)CC1,10µM*,5,-2%,-4%,-11%,-14
O=C(O)c1cc(S(=O)(=O)Nc2cccc(Cl)c2)ccc1O,?,nt,0%,nt,-18%,nt
Cc1cc(C(=O)CN2C(=O)C3CC=CCC3C2=O)c(C)n1-c1ccccc1 (centres undefined),22µM*,-4,-6%,?,-13%,21
CSC1=N/C(=C\c2ccccc2Cl)C(=O)N1N(C)C,18µM*,nt,nt,nt,nt,nt
O=C(COc1ccccc1)Nc1ccccc1NS(=O)(=O)c1cccs1,-2%,nt,0%,2%,-9%,-100*
Cc1nn(-c2ccccc2)c(OC(=O)c2ccccc2Br)c1S(=O)(=O)c1ccccc1,nt,-3,nt,nt,nt,nt
O=C(CCN1C(=O)/C(=C/C=C/c2ccccc2)SC1=S)Nc1cccnc1,-8%,nt,3%,0%,-11%,-108*
CC(=O)n1c(COS(C)(=O)=O)nc2ccccc21,4%[13.5 µM],nt,-2%[7.66 µM],nt,-7%,nt
Cc1ccccc1C(=O)Nc1nnc(SC(C)C)s1,16µM*,nt,-6%,nt,nt,nt
Cc1noc(C)c1C(=O)N1CCC2(CC1)CN(c1ccccn1)C2,?,nt,-3%,nt,?,nt
COc1cc2c(cc1OC)C(c1ccc(-c3ccc(Cl)cc3Cl)o1)=NCC2,1%,11,-2%,?,-4%,?
NC(=O)C1CCN(C2=C(Cl)C(=O)c3ccccc3C2=O)CC1,?,29,?,?,14µM*,-23
CCCCOc1ccc(-c2c(C#N)c(N)nc(SCC(N)=O)c2C#N)cc1,?,1,1%,3%,28µM*,-25
COc1ccc(S(=O)(=O)N(C)c2ccc(C(=O)N3CCOCC3)cc2)cc1,?,-5,2%,15%,6.3µM*,?
Cc1ccccc1C(=O)Nc1nnc(SCc2cc(=O)c3c(C)ccc(C)c3[nH]2)s1,nt,nt,nt,-6%[46 µM],nt,nt
O=S(=O)(NCCNC/C=C\c1ccc(Br)cc1)c1cccc2cnccc12,nt,8,nt,nt,nt,nt
Fc1ccc(Nc2nc(Oc3ccc4c(c3)OCO4)nc(N3CCOCC3)n2)c(F)c1,12%,5,-2%,1%,-4%,-95*
CCCCCN1C(C(=O)c2ccccc2)=C(NC(=O)c2ccc(OC)cc2)c2ccccc2S1(=O)=O,nt,2,nt,nt,nt,nt
COc1ccc2c(c1)C(=O)c1ccccc1CO2,4µM*,-2,-24%,20%,35µM*,?
CC1CCCN(C(=O)C(C)Nc2cc(Cl)ccc2N2CCOCC2)C1 (centres undefined),10µM*,nt,-11%,nt,nt,nt
NS(=O)(=O)c1ccc(NC(=S)NCc2cccc(Cl)c2)cc1,3%,-1,nt,-13%,nt,-24
